An excerpt weighted towards active compounds, which were near 8% of everything screened.
HT1080 IDH1KD tx: HT-1080 IDH1 knockdown cell toxicity (counter line); HT-1080 IDH1 knockdown viability, ATP luminescence, 48 h; Potency, µM (series often up to 46.1 µM), for the others: at the top dose activity, negative = toxicity, usual class: cytotoxic; 360,000 tested, 2% active; AID 686971;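 note: 0% = DMSO wells and -100% = cell-free medium wells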
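CellTiter-Glo luminescence after 48 h compound exposure at 37 degrees C of IDH1-knockdown HT-1080 cells in 5% FBS RPMI. %Activity scaled between DMSO wells and cell-free media wells, with curves fitted and assigned curve classes.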
HT1080NT lethal: kills 2HG-producing HT-1080-NT fibrosarcoma cells; HT-1080-NT fibrosarcoma viability, CellTiter-Glo ATP luminescence, 48 h; Potency, µM (top dose mostly 46.1 µM), without a hit: top-dose activity, negative = less viability, actives largely listed as cytotoxic; 360,000 tested, 1.6% active;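 note: NT is the 2HG producing partner of a matched IDH1 knockdown line; 0% = DMSO-treated cells and -100% = media-only wells without cells; nearly all actives have a fitted effect of over 55% in size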
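Viability by CellTiter-Glo luminescence after 48 h compound exposure at 37C of HT-1080-NT cells (750/well, RPMI, 5% FBS). % activity scaled between DMSO wells and medium-only wells, then curve-fitted and categorized by curve class.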
MCF10A rereplic: DNA re-replication induction in MCF 10a cells; MCF 10A DNA re-replication, Hoechst nuclear intensity, 48 h; Potency, µM (doses to about 46.1 µM), for the others: top-dose activity, positive = re-replication, usual class: activators; 350,000 tested, 2.9% active; AID 624296; note: % of control where 0% means no effect; nearly all actives have a fitted effect of over 50% in size
SW480 rereplic: induces DNA re-replication in SW480 colon adenocarcinoma cells; SW480 DNA re-replication, Hoechst DNA content imaging, 48 h; Potency, µM (highest dose often 46.1 µM), for the others: at the highest dose re-replication activation, hits mostly activators; 340,000 tested, 1.8% active; AID 624297; note: % of control where 0% means no effect; nearly all actives have a fitted effect of over 55% in size
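Compounds, transferred as 23 nL by pin tool, were incubated with cells for 48 hr; DNA content per nucleus was then quantified by Hoechst staining and fluorescence plate imaging.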
KB-V1 cytotox: KB-V1 MDR subline cytotoxicity; Potency, µM (series often up to 46.1 µM), hits mostly cytotoxic; KB-V1 MDR cells viability, CellTiter-Glo, 72 h; 400,000 tested, 3.4% active; AID 1347076; note: % is set by controls: 0 for no effect and ±100 for the full control effect; nearly all actives have a fitted effect of over 60% in size
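Readout: CellTiter-Glo luminescence, 10 min after addition. Cells: KB-V1 MDR subline, 72 h at 37 degrees C with compound. Analysis: corrected, normalized data fitted to concentration-effect curves.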
KB-3-1 tox: kills parental KB-3-1 adenocarcinoma cells; KB-3-1 viability, CellTiter-Glo ATP luminescence, 72 h; Potency, µM (doses to about 46.1 µM), usual class: cytotoxic; 400,000 tested, 1.4% active; AID 1347075; note: % is set by controls: 0 for no effect and ±100 for the full control effect; nearly all actives have a fitted effect of over 60% in size
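Using CellTiter-Glo luminescence, growth of non-resistant KB-3-1 adenocarcinoma cells is assessed 72 h after pin-tool compound addition at 37 °C. Normalized responses across the concentration series yield fitted curves.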
Active calls of the source: *; i = inactive; ? = inconclusive; · = no result shown; ! = a repeat was not active; [ ] = another dose, or the depositor's remark. Calls come from the whole dose curve; as a rule, active = well fitted curve in the direction sought with a large enough effect; inconclusive = small, poorly fitted or top-dose-only effect, or another doubt; inactive = no such curve, though single readings can be large; an effect the other way counts as inactive or inconclusive. Potency is the fitted concentration of half-maximal effect.

SMILES	HT1080 IDH1KD tx	HT1080NT lethal	MCF10A rereplic	SW480 rereplic	KB-V1 cytotox	KB-3-1 tox
CCOCCCNC(=O)c1cc(Sc2ccc(F)cc2)nc2ccccc12	-14%	-2%	?	1%	21µM*	i
Cc1ccc(S(=O)(=O)c2cc3c(=O)n4ccccc4nc3n(Cc3ccco3)c2=N)cc1	?	?	9%	-1%	8.2µM*	i
Cc1ccc(C)c(NC(=O)c2oc(=O)c3ccccc3c2-c2ccccc2)c1	-13%	-1%	24%	-11%	18µM*!	i
COc1ccc(C2CC(c3ccccc3)=NN2c2ccc(N)cc2)cc1 (stereo not drawn)	?	?	16µM*	23µM*	21µM*	?
CCOc1ccccc1NC(=O)n1ncc2cc(Cl)ccc21	·	·	·	·	i	i
Cc1ccc2ccc(C(Nc3ccccc3)c3ccc(C(C)C)cc3)c(O)c2n1 (stereo not drawn)	?	?	·	·	?	15µM*
COc1cccc(N2CCN(C3C4CC5CC(C4)CC3C5)CC2)c1 (stereo not drawn)	4%	-5%	?	-4%	?	i
O=C(NCC1CCCO1)c1ccc([N+](=O)[O-])o1 (stereo not drawn)	-28%	?	?	?	?	21µM*
COCCCNc1nc2c(S(=O)(=O)c3ccc(C)c(C)c3)nnn2c2ccc(Cl)cc12	·	·	·	·	i	i
COc1ccc(-c2csc(-c3nc(-c4ccc(Br)s4)cs3)n2)cc1F	·	·	·	·	i	i
CC(=O)Nc1cccc(C(=O)OCc2csc(CC(=O)Nc3ccccc3C)n2)c1	-9%	0%	10%	1%	21µM*	i
COc1cc(C(=O)N/N=C(\c2ccccc2)c2ccccn2)cc(OC)c1OC	?	?	18µM*	?	i	?
CC(C)c1ccc(NC(=O)[C@H]2O[C@@H]3OC(C)(C)O[C@@H]3[C@H]3OC(C)(C)O[C@H]32)cc1	·	·	·	·	?	i
O=C(NNC(=S)Nc1ccc(Cl)cc1)c1ccccc1OC(F)F	?	?	17%	?	3.3µM*	18µM*
COc1ccccc1CNC(=O)CC(c1ccc(C)cc1)N1Cc2ccccc2C1=O (stereo not drawn)	·	·	·	·	i	i
Cc1ccc(NC(=O)c2cc(-c3cccs3)nc3ccccc23)nc1	21µM*	?	22%	20%	?	?
Cc1cc(C)c(S(=O)(=O)N2CCCOC2CNC(=O)C(=O)NCc2cccs2)c(C)c1 (stereo not drawn)	3%	-1%	-8%	20%	18µM*	i
Cc1oc2ccc(O)c(CN3CCCC3)c2c1C(=O)Nc1cccc(Cl)c1C	·	·	·	·	i	i
Cc1nn(C)cc1C(C(=O)NC1CCCCC1)N(C(=O)Cc1cccs1)c1ccc(F)cc1 (stereo not drawn)	21%	3%	15%	-37%	i	i
O=C(Nc1cccc(C(F)(F)F)c1)c1ccc(Cn2cc(Br)cn2)o1	-12%	-2%	?	1%	i	i
CC(=O)Nc1nc2c(s1)CCc1ccccc1-2	3%	8%	?	-16%	?	i
CCCCN(c1ccccc1)c1ncnc2c1cnn2-c1ccc(Cl)cc1	·	·	·	·	i	i
CC(C)CCCCCCc1ccc(O)cc1	·	·	30µM*	10%	·	·
Cc1ccc(S(=O)(=O)c2nnn3c2nc(NC(C)C)c2sccc23)cc1	·	·	·	·	i	i
C=C(CN(C)C)C(=O)c1cc(C)ccc1C	4.6µM*	?	2.6µM*	5.8µM*	?	?
SMILES	HT1080 IDH1KD tx	HT1080NT lethal	MCF10A rereplic	SW480 rereplic	KB-V1 cytotox	KB-3-1 tox
CC(=O)c1ccc(C(=O)N(Cc2cccnc2)c2nc3c(Cl)cccc3s2)cc1	·	·	·	·	i	i
COc1ccc(NC(=O)c2cc(-c3ccc(C)o3)nc3ccccc23)cc1OC	?	?	25%	9%	16µM*	?
O=C(CSCc1cccc(CSCC(=O)Nc2ccc3ccccc3c2)n1)Nc1ccc2ccccc2c1	-19%	-7%	-4%	2%	23µM*	?
CCN(CC)CC(=O)Nc1ccc2c(c1)Nc1ccccc1CC2	?	11µM*	1%	1%[9.22 µM]	?	?
COCCn1c(C)cc(O)c(C(c2ccccc2OC)N2CCCCC2)c1=O (stereo not drawn)	·	·	·	·	i	i
O=C(CC(Sc1ccc(Br)cc1)C(=O)O)c1ccc(F)cc1 (stereo not drawn)	-12%	-24%	23µM*	?	i	i
O=C(O)CC/C(=N/Nc1ccc([N+](=O)[O-])cc1)C(=O)O	5.8µM*	1.6µM*	1%	8%	i	i
Cc1cn([C@H]2C[C@H](N=[N+]=[N-])[C@H](CO)O2)c(=O)[nH]c1=O	·	·	3%	-15%	·	·
CCCn1cc(S(=O)(=O)c2ccccc2)c(=O)c2cc(F)c(N3CCCC(C)C3)cc21 (stereo not drawn)	·	·	·	·	i	i
Cc1ccc(N/N=C/c2cccnc2)cc1	8.2µM*	?	?	0%	21µM*	?
COc1cccc(NC(=O)c2ccccc2OCC(=O)Nc2ccc(Br)cc2)c1	·	·	·	·	i	i
CCOC(=O)Cc1ccc(Nc2nc3cc(-c4sccc4C)sc3c(=O)n2C)cc1	4.6µM*	8.2µM*	·	·	15µM*	10µM*
COc1ccc2c(c1)CCc1c(C(=O)Nc3ccccc3C(F)(F)F)noc1-2	·	·	·	·	i	i
CCN(CC)C1=N/C(=C\c2ccc(OC)cc2)C(=O)N1c1ccccc1	-13%	-10%	18µM*	16µM*	8.2µM*	i
COc1cc(OC)c(/C=C/c2nccc3ccccc23)c(OC)c1	·	·	·	·	i	?
Cc1ccc(NC(=O)Nc2nnc(-c3ccncc3)s2)cc1C	-2%	-19%	16µM*	3%	?	?
O=C(CSCC(=O)Nc1ccccc1)N/N=C/c1c(O)ccc2ccccc12	1.6µM*	3.2µM*	?	?	?	?

Assay outcomes deposited in PubChem BioAssay by National Center for Advancing Translational Sciences (NCATS).
